The text below walks through data of ChEMBL document CHEMBL4513216, “Probing the Open Global Health Chemical Diversity Library for Multistage-Active Starting Points for Next-Generation Antimalarials” (ACS Infect Dis, 2020).

SMILES strings stand for the structures. The whole screen tested about 68,000 compounds, of which about 2,700 (4%) showed an effect of 50% or more. This excerpt belongs to a sample that is enriched for strong results.

The assay has as its system Plasmodium berghei. Briefly: Screen against P. berghei liver stage (PbLuc), transformed with Luciferase, at 2uM. The settings on record: tested at 2 uM. Type of assay: functional, HepG2.
Take `N#Cc1cccc(CN2CC[C@@H]3CN(c4ncccn4)CCO[C@@H]3C2)c1`: the INHIBITION is 14.94%. As to `COCc1ncn2c1CN(C(=O)c1cccc3cccnc13)CC2`, the INHIBITION is listed as 29.3%. As for `Cn1cc(C(=O)Nc2ccc(CC(=O)NCC(F)(F)F)cc2)nn1`, the figure is 78.24%; as for `COCCn1/c(=N\C(=O)CN(C)S(C)(=O)=O)sc2cc(C)ccc21`, 29.19%; as for `O=C(CCNc1ncccn1)NCc1cccc(OC(F)F)c1`, 52.3%. As for `Cn1nnnc1SC1CCCN(c2cccc(F)c2)C1=O` (stereo unspecified), the figure is 14.65%. Turning to `O=C(C1CCCCN1Cc1nc(-c2ccco2)no1)N1CCCC1` (stereo unspecified), the INHIBITION is recorded as -113.33%. As for `CNC(=O)C1(C)CN(S(=O)(=O)c2cccc(OC)c2)CCO1` (stereo unspecified), the figure is -4.78%; as for `CCCNC(=O)c1nc2c(o1)CN(C(=O)CN(C)C)C2`, -31.4%; as for `CN(C)C(=O)c1cccc(C[S+]([O-])CC(=O)NC2CCCC2)c1` (stereo unspecified), -13.12%. As for `COc1ccc(C(C)NCc2c[nH]nc2C)cc1Br` (stereo unspecified), the figure is -8.5%; as for `Cc1noc(CC2CCN(C(=O)C(c3ccccc3C)N(C)C)CC2)n1` (stereo unspecified), 37%; as for `O=C1NCCN(Cc2ccccc2)C1CC(=O)N1CCc2n[nH]cc2C1` (stereo unspecified), 50.32%. As for `Cc1ccc(N2CCCC(NCC(=O)NCC3CC3)C2)nn1` (stereo unspecified), the figure is 42.92%. Take `Cc1cc(NC(=O)c2ccc(F)cc2Cl)n(C)n1`: the INHIBITION was 56.53%. As for `Cc1cc(C)c(CNC(=O)C2CCN(c3cnccn3)CC2)c(=O)[nH]1`, the figure is -7.02%; as for `Nc1nccc(C2CCCCN2Cc2cccc(F)c2)n1` (stereo unspecified), 25.72%. Turning to `NC(=O)CCC1CCCN(c2ccnc3cc(F)ccc23)C1` (stereo unspecified), the INHIBITION is given as 1.01%. As for `CC(=O)N1CCCN(C(C(=O)O)c2cccc(C)c2C)CC1` (stereo unspecified), the figure is -17.37%. Regarding `O=C(c1ncoc1C1CC1)N1CCCN(CCCc2ccccc2)CC1`, the INHIBITION amounted to 26.3%.

In the case of `CCc1nccn1C1CCCN(C(=O)c2ccc3c(c2)OCCO3)C1` (stereo unspecified), the INHIBITION came to -14.17%.

On to `CNc1ncc(CN(C)C(=O)c2cccc(CC3CCNCC3)c2)cn1`, for which the INHIBITION was found to be 52.98%. As for `Cc1ccc(CN2CCOC3(COCCN(C(C)C)C3)C2)s1` (stereo unspecified), the figure is -9.22%; as for `CC(C)CCN1CC2(CCN(C3CCCOC3)CC2)OC1=O` (stereo unspecified), 57.47%; as for `CN1CCN(CC2(O)CCCN(C(=O)Cc3cccc(O)c3)CC2)CC1` (stereo unspecified), 12.6%. As for `CC(C)NC(=O)N1CCCC(Cn2cc(-c3ccc(F)cc3)nn2)C1` (stereo unspecified), the figure is -17.86%; as for `O=c1ccc2c(n1Cc1cccnc1)CCN(Cc1ccoc1)CC2`, 0.13%; as for `CC(C)(C)Nc1nc(-c2cccnc2)c(-c2ccnc(NCCO)n2)s1`, -31.71%. As for `O=C(c1ccc(S(=O)(=O)N2CCSCC2)cc1)N1CCC(O)C1` (stereo unspecified), the figure is -57.76%.

As to `CCc1nnc2n1CCN(C(C(=O)N(CC)CC)c1ccccc1)C2` (stereo unspecified), the INHIBITION was 47.85%. On to `O=C(CCn1ccc2cc(Br)ccc21)NCc1ccc(C(=O)O)cc1`, for which the INHIBITION is -4.69%. For `CCCN(C(=O)c1cc2c([nH]c1=O)CCCC2=O)C1CCCCC1`, the INHIBITION was 22%. Take `COc1ccc(C(=O)Nc2cc(CC(C)C)nn2C)cc1`: the INHIBITION was 19.35%. As to `COc1ccc(C[C@H]2CN(C(=O)c3ncccn3)CC[C@@H]2OC)cc1`, the INHIBITION is listed as 33.74%. As for `COC(=O)c1cccc(C(=O)N2CCN(c3cc(Cl)ccc3C)CC2)n1`, the figure is 18.76%; as for `CCS(=O)(=O)NC1CCCN(Cc2ccn(C)c(=O)c2)C1` (stereo unspecified), -21.09%. As to `CC(C)S(=O)(=O)NCC1CCCN(C(=O)c2ccc(Cl)cc2)C1` (stereo unspecified), the INHIBITION is recorded as 16.82%.

For the compound `Cn1c(CN2CCOC[C@H]2c2nc(C(C)(C)C)co2)nc2ccccc21`, the INHIBITION amounted to -39.35%. Regarding `CN(CC(=O)NCC(=O)Nc1ccc(F)cc1)Cc1cccs1`, the INHIBITION is recorded as 69.13%.

As to `Cc1nnc(N2CC[C@H]3C[C@H](C(=O)N(C)C)O[C@@H]3C2)s1`, the INHIBITION is 4.42%. As for `CCc1nc(CCNC(=O)Nc2ccc(C(=O)NC)cc2)cs1`, the figure is -58.5%. Regarding `CCN1CCN(C)C2(CCN(C(=O)CC(F)(F)F)CC2)C1=O`, the INHIBITION was determined as -2.81%. For `c1cn(-c2ccc(CN3CCOC(Cn4cncn4)C3)cc2)cn1` (stereo unspecified), the INHIBITION is listed as 40.88%. For `Cn1ccnc1SCC(=O)NCCC1CCCO1` (stereo unspecified), the INHIBITION was found to be -38.4%. On to `CNC(=O)c1cc2c(s1)CCN(C(=O)CCC1CCCN(C)C1)C2` (stereo unspecified), for which the INHIBITION is reported as -4.26%. As for `COc1ncc(C(F)(F)F)c(C(=O)O)c1Cl`, the figure is 30.38%; as for `FC(F)(F)c1ccc(-c2c[nH]c([C@@H]3COCCN3)n2)cc1`, 64.99%; as for `Cc1cnn(CC2CCCCN2C(=O)c2ccc(NC3CC3)nc2)c1` (stereo unspecified), 14.53%. In the case of `COc1ccc(NC(=O)NCCCn2nc3ccccn3c2=O)cc1`, the INHIBITION is recorded as -12.82%. For `C[C@H](c1ccc(Cl)cc1)n1c(C2CC2)n[nH]c1=O`, the INHIBITION is reported as 62.51%.

In the case of `CCn1cc(C2CCN(Cc3ccnc(N(C)C)c3)CC2)cn1`, the INHIBITION came out at 5.17%. As for `Cc1nn(C)c(C)c1C(=O)N1CCN(c2ccncc2Cl)CC1`, the figure is 4%; as for `Cc1cnn(C2CN(CC(O)COc3ccc(C#N)cc3)C2)c1` (stereo unspecified), -2.84%; as for `CCOCCNC(=O)c1ccc(OC)cc1I`, 30.48%. For the compound `CC(C)N1CCOC[C@H]1c1nc(C(C)(C)C)c[nH]1`, the INHIBITION is -0.14%.

For `CSCCC(=O)NS(=O)(=O)c1ccc2c(c1)OCCO2`, the INHIBITION is -14.75%. As for `Cc1cc(NC(=O)C(C#N)Cc2cnn(C)c2C)no1` (stereo unspecified), the figure is -11.32%; as for `Cc1c(C(=O)NCC(C)(C)S(C)(=O)=O)cccc1-c1ccccn1`, -62.92%; as for `Cc1c(C(=O)N2CC(O)C2)nnn1-c1cccc2cnccc12`, 50.31%. As for `Cc1ccccc1C(=O)N1CCC2(CC1)CC(c1cnn(C)c1)CO2` (stereo unspecified), the figure is 42.27%; as for `CC(Cn1cc(Br)cn1)C(=O)Nc1ccc(Cl)cn1` (stereo unspecified), 29.12%. Regarding `CC(C)c1cc2c(s1)NC(c1ccccn1)NC2=O` (stereo unspecified), the INHIBITION is -23.17%. As for `Cc1cccc2[nH]c(-c3cn(C4CCNCC4)nn3)nc12`, the figure is 57.92%; as for `CC(Cn1ccnc1)NC(=O)NCCN1CCCCCC1=O` (stereo unspecified), 17.18%; as for `Cc1ccc(C(C)N(C)Cc2nc3c(cnn3C)c(=O)[nH]2)cc1` (stereo unspecified), 28.65%. As for `O=C(c1cccnc1)N1CCCC2(CCN(c3ccsc3)C2=O)C1` (stereo unspecified), the figure is 18.37%; as for `C=Cc1ccc(C(=O)NC2CCCc3nc(N(C)C)ncc32)cc1` (stereo unspecified), 34.61%; as for `Cc1noc(C)c1CN1C[C@@H](OCc2ccccn2)[C@H]2OCCC[C@H]21`, -44.88%. As for `O=C1NCC2(CCN(C(=O)c3ccc4c(c3)CCCO4)CC2)O1`, the figure is 50.59%; as for `Cn1c(-c2ccccc2Cl)nc2cc(C(=O)NCC3(C)COC3)cnc21`, 21.24%; as for `Cc1ccsc1-c1nccn1CCN1CCCCC1CO` (stereo unspecified), -12.08%.

Regarding `O=C1CC2(CCCNC2)C(=O)N1Cc1ccc(Cl)cc1` (stereo unspecified), the INHIBITION was found to be -59.66%. As for `Cc1ncsc1CCN(C)C(=O)c1ccc(CN2CCCCC2)cc1`, the figure is -20.75%; as for `CC(C)c1cc(C2CCCN2C(=O)CN2C(=O)OC(C)(C)C2=O)no1` (stereo unspecified), 64.74%. As for `CN1CCC(C(=O)N2CCCN(c3cccnn3)CC2)C1` (stereo unspecified), the figure is 45.48%. `CC(C)c1ccc(OCCC(=O)N2CCCN(C(N)=O)CC2)cc1`: the INHIBITION is 19.71%. As for `CCN1CCN(C(=O)NC(C)c2noc(-c3ccccc3)n2)CC1` (stereo unspecified), the figure is 88.75%; as for `Cc1cc(NS(=O)(=O)c2cccs2)ccc1-n1cccc1C(=O)O`, 50.17%; as for `CNS(=O)(=O)CCNC(=O)c1coc(COc2ccc(F)cc2)n1`, -38.4%.

Turning to `CCC(O)CNc1ccc(-c2nc(CC(C)C)no2)cn1` (stereo unspecified), the INHIBITION worked out at 69.71%. As for `Fc1cccnc1Oc1cc(F)c(CN2CCCC2)c(Cl)c1`, the figure is -42.73%. As for `CCOC[C@H]1CC[C@H]2[C@H](CCN2C(=O)c2ccncc2F)O1`, the figure is 0.82%; as for `COc1cccc2c1OCC(CNC(=O)CSc1ccccn1)C2` (stereo unspecified), 33.11%.

As to `Cn1c(=O)c2c(n3ncnc13)NC(=O)CC2c1cccc(Br)c1` (stereo unspecified), the INHIBITION amounted to -13.28%. As for `Cc1noc(C)c1C(=O)N1C[C@@H]2CC[C@H]1CN(c1cnccn1)C2`, the figure is 20.32%.

For the compound `CCOC(=O)CSc1ccc(-c2nc(CC)no2)cn1`, the INHIBITION came out at 46.51%. As for `COc1ccc(Br)c(C(=O)NCC2CC2)c1`, the figure is 9.21%. As to `CC(NC(=O)C1CCN(S(N)(=O)=O)CC1)c1cccc(OC(F)F)c1` (stereo unspecified), the INHIBITION worked out at 1.42%. As for `NS(=O)(=O)N1CCC(C(=O)Nc2cccc(OC(F)F)c2)CC1`, the figure is 50.98%. Regarding `O=C(Nc1cccc(OC(F)F)c1)C1CN(S(=O)(=O)C2CC2)C1`, the INHIBITION is reported as 21%.

For the compound `CN(C)C[C@@H]1C[C@@H]2CN(C(=O)c3ccoc3)CC[C@@H]2N1CC1CC1`, the INHIBITION is recorded as -72.76%. For `C=Cc1ccc(C(=O)N2CCCC(Nc3ccccc3)C2)cc1` (stereo unspecified), the INHIBITION is given as 43.86%. As for `CCN(C)S(=O)(=O)N1CCC(C(O)c2ccc(Cl)cc2)CC1` (stereo unspecified), the figure is -11.41%; as for `CN(C)S(=O)(=O)N1CCC(C(O)c2ccc(Cl)cc2)CC1` (stereo unspecified), 24.36%; as for `CCN(C)S(=O)(=O)N1CCC(C(O)c2ccc(F)cc2)CC1` (stereo unspecified), 52.98%. For `CCCn1nc2c(cc1=O)CN(Cc1nnc(C3CC3)o1)CC2`, the INHIBITION is given as -7.73%. As for `Cc1ncsc1CCN(C)C(=O)CN1CCOC1=O`, the figure is 29.13%; as for `c1cc(CN2CC[C@H]3O[C@@H](COCC4CCOCC4)CC[C@H]32)ccn1`, -5.17%. On to `Cc1nc2ccccc2n1CCNCc1cccc(C#N)c1`, for which the INHIBITION is given as -5.59%. In the case of `COc1ccc(CNCCn2c(C)nc3ccccc32)cc1O`, the INHIBITION is -92.51%. For the compound `Cc1nc2ccccc2n1CCNCc1cccc(O)c1`, the INHIBITION was determined as 54.47%. As for `CSc1nsc(NC(=O)c2cc(C3CC3)nn2C)n1`, the figure is -11.3%; as for `O[C@]12CCNC[C@H]1CN(c1ccnc3ccccc13)CC2`, 16.35%. As for `OC[C@H]1CN(Cc2c(Cl)cncc2Cl)C[C@H]1CN1CCOCC1`, the figure is 14.13%; as for `OC[C@H]1CN(Cc2c(Cl)cncc2Cl)C[C@H]1CN1CCCC1`, 72.91%; as for `OC[C@H]1CN(Cc2c(Cl)cncc2Cl)C[C@H]1CN1CCCCCC1`, -34.9%.
